Out of some 5,500 compounds screened, about 2,000 (36%) were called active. Another 18% or so got no clear call; they are omitted. Cut-off read from the data, not from the text of the source: active = normalized growth mostly below about 0.91 (no sharp cut-off); inconclusive = no clear call, values can overlap the other calls; inactive = mostly above about 0.92. This is one part of the list.
Experiment: chemical genetic growth profiling, strain panel (AID 1159580);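 note: tested at 20 µM; growth read once vehicle control cultures reached saturation at 30 °C; 1 = growth at the plate median or of vehicle wells; lower values mean less growth of the strain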
Details: S. cerevisiae deletion strains, growth OD

Measured: normalized growth

[Li+]
inactive: locus YAL013W, strain DEP1, stronger effect = lower value 1.01 | locus YAL040C, strain CLN3, stronger effect = lower value 0.996 | locus YCL061C, strain MRC1 (second series), stronger effect = lower value 1.01 | locus YDR150W, strain NUM1, stronger effect = lower value 1.02 | locus YDR363W, strain ESC2, stronger effect = lower value 1.01 | locus YER002W, strain NOP16, stronger effect = lower value 1 | locus YGR229C, strain SMI1, stronger effect = lower value 1.02 | locus YMR307W, strain GAS1, stronger effect = lower value 0.994 | locus YNL175C, strain NOP13, stronger effect = lower value 1 | locus YNL197C, strain WHI3, stronger effect = lower value 1.02 | locus YNL224C, strain SQS1, stronger effect = lower value 1 | locus YOR083W, strain WHI5 (second series), stronger effect = lower value 1.01 | locus YPL241C, strain CIN2, stronger effect = lower value 1.01

c1ccc(-c2ccc(C(c3ccccc3)n3ccnc3)cc2)cc1 (configuration not stated)
active: locus YAL021C, strain ccr4, stronger effect = lower value 0.0644 | locus YAL026C, strain drs2, stronger effect = lower value 0.0618 | locus YAL030W, strain snc1, stronger effect = lower value 0.0587 | locus YBL061C, strain skt5, stronger effect = lower value 0.0709 | locus YBR009C, strain hhf1, stronger effect = lower value 0.0624 | locus YBR023C, strain chs3, stronger effect = lower value 0.0697 | locus YBR171W, strain sec66, stronger effect = lower value 0.0929 | locus YBR231C, strain swc5, stronger effect = lower value 0.0689 | locus YBR279W, strain paf1, stronger effect = lower value 0.0719 | locus YCL011C, strain gbp2, stronger effect = lower value 0.0606 | locus YCL016C, strain dcc1, stronger effect = lower value 0.0733 | locus YCL069W, strain vba3, stronger effect = lower value 0.066 | locus YCR088W, strain abp1, stronger effect = lower value 0.0692 | locus YDL005C, strain med2, stronger effect = lower value 0.0767 | locus YDL040C, strain nat1, stronger effect = lower value 0.0668 | locus YDR001C, strain nth1, stronger effect = lower value 0.067 | locus YDR069C, strain doa4, stronger effect = lower value 0.0703 | locus YDR137W, strain rgp1, stronger effect = lower value 0.127 | locus YDR159W, strain sac3, stronger effect = lower value 0.0937 | locus YDR195W, strain ref2 0.13 | locus YDR297W, strain sur2, stronger effect = lower value 0.0659 | locus YDR334W, strain swr1, stronger effect = lower value 0.0716 | locus YDR335W, strain msn5, stronger effect = lower value 0.0638 | locus YDR392W, strain spt3, stronger effect = lower value 0.0713 | locus YEL003W, strain gim4, stronger effect = lower value 0.0535 | locus YEL037C, strain rad23, stronger effect = lower value 0.0622 | locus YEL061C, strain CIN8 (second series), stronger effect = lower value 0.0652 | locus YER015W, strain faa2, stronger effect = lower value 0.0699 | locus YER016W, strain bim1, stronger effect = lower value 0.0698 | locus YER111C, strain swi4, stronger effect = lower value 0.0902 | locus YER155C, strain BEM2 (second series), stronger effect = lower value 0.0914 | locus YFR010W, strain ubp6, stronger effect = lower value 0.0846 | locus YGL167C, strain pmr1, stronger effect = lower value 0.124 | locus YGL173C, strain kem1, stronger effect = lower value 0.0886 | locus YGL227W, strain vid30, stronger effect = lower value 0.077 | locus YGL240W, strain doc1, stronger effect = lower value 0.108 | locus YGL253W, strain hxk2, stronger effect = lower value 0.0596 | locus YHR013C, strain ard1, stronger effect = lower value 0.105 | locus YHR027C, strain rpn1, stronger effect = lower value 0.0776 | locus YHR030C, strain SLT2, stronger effect = lower value 0.105 | locus YHR079C, strain IRE1, stronger effect = lower value 0.13 | locus YHR142W, strain chs7, stronger effect = lower value 0.0799 | locus YJL092W, strain hpr5, stronger effect = lower value 0.0642 | locus YJL095W, strain BCK1 (second series), stronger effect = lower value 0.0592 | locus YJL095W, strain BCK1, stronger effect = lower value 0.127 | locus YJL115W, strain asf1, stronger effect = lower value 0.087 | locus YJL129C, strain trk1, stronger effect = lower value 0.102 | locus YJL154C, strain vps35, stronger effect = lower value 0.0754 | locus YJL164C, strain tpk1, stronger effect = lower value 0.0615 | locus YJL166W, strain qcr8, stronger effect = lower value 0.0657 | locus YJL187C, strain SWE1, stronger effect = lower value 0.0683 | locus YJR066W, strain TOR1, stronger effect = lower value 0.0151 | locus YKL160W, strain elf1, stronger effect = lower value 0.0739 | locus YKR026C, strain gcn3, stronger effect = lower value 0.0725 | locus YKR091W, strain srl3, stronger effect = lower value 0.066 | locus YLL001W, strain dnm1, stronger effect = lower value 0.0668 | locus YLL026W, stronger effect = lower value 0.0595 | locus YLL041C, strain sdh2, stronger effect = lower value 0.0629 | locus YLR027C, strain aat2, stronger effect = lower value 0.0596 | locus YLR113W, strain HOG1, stronger effect = lower value 0.164 | locus YLR221C, strain rsa3, stronger effect = lower value 0.0622 | locus YLR258W, strain gsy2, stronger effect = lower value 0.0654 | locus YLR262C, strain YPT6 (second series), stronger effect = lower value 0.0894 | locus YLR320W, strain mms22, stronger effect = lower value 0.0767 | locus YLR342W, strain FKS1, stronger effect = lower value 0.0755 | locus YLR357W, strain rsc2, stronger effect = lower value 0.128 | locus YLR370C, strain arc18, stronger effect = lower value 0.0619 | locus YLR384C, strain iki3, stronger effect = lower value 0.0674 | locus YML120C, strain ndi1, stronger effect = lower value 0.0564 | locus YMR058W, strain fet3, stronger effect = lower value 0.068 | locus YMR125W, strain sto1, stronger effect = lower value 0.082 | locus YMR129W, stronger effect = lower value 0.0621 | locus YMR205C, strain PFK2, stronger effect = lower value 0.0925 | locus YMR231W, strain pep5, stronger effect = lower value 0.179 | locus YNL071W, strain lat1, stronger effect = lower value 0.0616 | locus YNL183C, strain NPR1, stronger effect = lower value 0.0338 | locus YNL209W, strain ssb2, stronger effect = lower value 0.0868 | locus YNL248C, strain rpa49, stronger effect = lower value 0.0877 | locus YNL322C, strain KRE1 (second series), stronger effect = lower value 0.08 | locus YNR049C, strain mso1, stronger effect = lower value 0.0653 | locus YOR001W, strain rrp6, stronger effect = lower value 0.075 | locus YOR070C, strain gyp1, stronger effect = lower value 0.0635 | locus YOR080W, strain dia2, stronger effect = lower value 0.0729 | locus YOR083W, strain WHI5, stronger effect = lower value 0.0687 | locus YOR106W, strain vam3, stronger effect = lower value 0.0685 | locus YOR231W, strain MKK1, stronger effect = lower value 0.141 | locus YOR265W, strain rbl2, stronger effect = lower value 0.0651 | locus YOR270C, strain vph1, stronger effect = lower value 0.0985 | locus YOR290C, strain snf2, stronger effect = lower value 0.0719 | locus YPL051W, strain arl3, stronger effect = lower value 0.0743 | locus YPL078C, strain atp4, stronger effect = lower value 0.07 | locus YPL106C, strain sse1, stronger effect = lower value 0.116 | locus YPL240C, strain hsp82, stronger effect = lower value 0.0631 | locus YPL256C, strain CLN2, stronger effect = lower value 0.153
